# Experimental data: PubChem BioAssay AID1259313 (Sanford-Burnham Center for Chemical Genomics, 2017)
# The whole screen tested about 340,000 compounds, of which about 8,500 (2.5%) were called active. This excerpt belongs to a sample that is enriched for actives. A number with no mark means an inactive call.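 The calls were made as follows: active = melting temperature shift of at least 10% of the positive control shift, at one fixed dose; inactive = the rest.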
# Test system: Glutamate receptor ionotropic, NMDA 3A (GRIN3A) ligand-binding domain
# Test: NR3A LBD thermal stabilization by compounds – biophysical, differential scanning fluorimetry, uHTS, primary screen (AID 1259313)
# Details: at 25 µM, hits give high values, 0% = protein alone, 100% = glycine-bound protein
row,SMILES,Tm shift relative to glycine control
1,C=C(C)Cn1c(C)cc(C)c(S(=O)(=O)c2ccccc2C)c1=O,2.34%
2,CC(=NNC(=S)N1CCCCCC1)c1ccccn1,1.26%
3,COc1ccc(NC(=O)CCCC2CCCCC2)c(OC)c1,2.43%
4,COC(=O)C1=C(C)N(C)C(=O)NC1c1ccc([N+](=O)[O-])o1 (centres undefined),-3.85%
5,CN(CC(=O)NCCc1ccc(S(N)(=O)=O)cc1)CC(=O)Nc1ccc(F)c(F)c1F,-1.98%
6,COc1ccc2[nH]c3c(c2c1)CCN1C(=O)C(CC(=O)NCc2cccc(C(F)(F)F)c2)C[C@H](C(=O)N2CCOCC2)[C@@]31C (some centres undefined),-2.74%
7,S=C(Nc1ccccc1)Nc1ccc2ccccc2c1,12.3% (active)
8,C#CCOCCOCCOCCNc1nc(N2CCN(C(=O)CCCCCCCCCCNC(=O)[C@H](CCCCN)n3cc(C)nn3)CC2)nc(N2CCN(C(=O)CCCCCCCCCCNC(=O)[C@H](CO)n3cc(CCCSC)nn3)CC2)n1,24.7% (active)
9,CC(Sc1nc(-c2ccccc2)cc(C(F)(F)F)n1)C(=O)Nc1ccc2c(c1)OCO2 (centres undefined),-3.7%
10,Cc1cccc(OCc2nnc(SCc3nc4cc(C(F)(F)F)ccc4c(=O)[nH]3)o2)c1,15.6% (active)
11,OCCNc1nc(Nc2ccc(Cl)c(Cl)c2)nc2ccccc12,15.3% (active)
12,CC(=O)c1ccccc1NC(=O)C1CC(=O)N(c2ccc3c(c2)OCCO3)C1 (centres undefined),-0.26%
13,CC(Oc1cccc(NC(=O)c2cccs2)c1)C(=O)c1ccccc1 (centres undefined),-12.8%
14,CC(Oc1ccc(-c2ccccc2)c(F)c1)c1ccn(S(=O)(=O)c2cccc3ccccc23)n1 (centres undefined),1.41%
15,CS/C(=C\[N+](=O)[O-])Nc1ccc(C)cc1,-1.04%
16,Cc1ccc(C(=O)N/N=C/c2cccc3ccccc23)cn1,-0.89%
17,COc1ccc(CCNC(=O)COC(=O)Cc2cccc(F)c2)cc1,15.5% (active)
18,CCOc1ccc(C(CCc2ccccc2)NC(=O)c2ccc(OC)c(OC)c2)cc1OCC (centres undefined),-0.18%
19,O=C(CSc1ccc([N+](=O)[O-])cn1)Nc1ccc(N2CCOCC2)cc1,0.67%
20,O=C(Cc1cccs1)N/N=C/c1ccc(OCc2ccccc2)cc1,2.17%

row,SMILES,Tm shift relative to glycine control
1,Cc1ccc(C(C(=O)NC2CCCCC2)N(C(=O)c2csnn2)C2CC2)o1 (centres undefined),-0.78%
2,COc1ccccc1N1CCN(/N=C/c2ccc(O)cc2O)CC1,1.98%
3,Nc1cc(=O)nc(SCc2ccccc2)n1Cc1ccco1,10.8% (active)
4,O=C(Nc1nnc(SCc2c(Cl)cccc2Cl)s1)C1CCCO1 (centres undefined),1.89%
5,O=C(N/N=C/c1ccc(OCC2COCCO2)cc1)c1ccc(Br)cc1 (centres undefined),8.82%
6,COC(=O)CSc1ccc2nnc(CCNS(=O)(=O)c3ccc(C)cc3)n2n1,-0.94%
7,COc1cc(/C=C/C(=O)OCC(=O)NCCCc2ccccc2)ccc1O,-3.57%
8,COc1ccc(/C=N/Nc2cc(N3CCOCC3)nc(C)n2)c(OC)c1,-3.16%
9,OC(CNCC1CCCO1)Cn1c2ccc(Br)cc2c2cc(Br)ccc21 (centres undefined),-15.9%
10,O=C(COC(=O)/C=C/c1cccc(Cl)c1)NCCc1ccccc1,0.53%
11,O=C(Nc1ccc(S(=O)(=O)N2CCOCC2)cc1)c1ccc2ncsc2c1,23.1% (active)
12,CN(C)S(=O)(=O)Oc1ccccc1C(=O)Nc1ccccc1Cl,-0.92%
13,O=C(O)C1CCN1C1CCCCC1 (centres undefined),-1.21%
14,Cc1ccc(OCC(=O)Nc2ccc(NC(=O)c3cccs3)cc2)c(C)c1,0.85%
15,CC(=O)Nc1ccc(S(=O)(=O)NC2(C(F)(F)F)C(=O)NC(C)=C2C#N)cc1 (centres undefined),-1.26%
16,CCOc1ccc(NC(=O)c2ccc(NC(=O)CN3C(=O)C(=O)N(CC(C)C)C3=O)cc2)cc1,28.5% (active)
17,O=C(NCC(O)c1ccc([N+](=O)[O-])cc1)C1CCCCC1 (centres undefined),-0.64%
18,Oc1ccccc1-c1cc(-c2ccc(Cl)cc2)n[nH]1,31% (active)
19,O=[N+]([O-])c1ccc(COc2ccccc2CN2CCOCC2)cc1,-1.9%
